# Measured values published in PubChem BioAssay (NCATS).
# Results filed as inconclusive are left out. Active and inactive are the calls of the source. Unless noted, calls follow the shape of the dose curve; as a rule, active = well fitted curve in the direction sought with a large enough effect; inconclusive = small, poorly fitted or top-dose-only effect, or another doubt; inactive = no such curve, though single readings can be large; an effect the other way counts as inactive or inconclusive.
# Key:
# [1] = biological target: T1, Hexokinase-4 (Homo sapiens) + Glucokinase regulatory protein (Homo sapiens) (UniProt P35557+Q14397); assay: qHTS assay for inhibitors of recombinant human GCK-GKRP interaction: Diaphorase-coupled assay (AID 743205)
# T1 sequence (P35557 whole entry, looked up): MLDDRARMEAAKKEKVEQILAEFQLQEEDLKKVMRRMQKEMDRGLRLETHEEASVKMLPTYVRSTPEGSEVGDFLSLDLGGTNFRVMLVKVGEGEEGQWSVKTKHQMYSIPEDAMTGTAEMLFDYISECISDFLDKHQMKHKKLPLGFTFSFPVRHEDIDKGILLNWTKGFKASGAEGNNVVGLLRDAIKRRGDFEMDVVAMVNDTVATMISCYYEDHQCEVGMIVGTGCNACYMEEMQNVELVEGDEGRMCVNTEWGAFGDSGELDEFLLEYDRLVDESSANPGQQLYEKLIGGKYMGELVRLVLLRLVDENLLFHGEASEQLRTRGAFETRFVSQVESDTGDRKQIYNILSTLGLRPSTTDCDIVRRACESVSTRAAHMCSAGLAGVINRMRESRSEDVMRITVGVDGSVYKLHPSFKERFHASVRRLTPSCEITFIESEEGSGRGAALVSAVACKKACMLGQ
# T1 sequence (Q14397 whole entry, looked up): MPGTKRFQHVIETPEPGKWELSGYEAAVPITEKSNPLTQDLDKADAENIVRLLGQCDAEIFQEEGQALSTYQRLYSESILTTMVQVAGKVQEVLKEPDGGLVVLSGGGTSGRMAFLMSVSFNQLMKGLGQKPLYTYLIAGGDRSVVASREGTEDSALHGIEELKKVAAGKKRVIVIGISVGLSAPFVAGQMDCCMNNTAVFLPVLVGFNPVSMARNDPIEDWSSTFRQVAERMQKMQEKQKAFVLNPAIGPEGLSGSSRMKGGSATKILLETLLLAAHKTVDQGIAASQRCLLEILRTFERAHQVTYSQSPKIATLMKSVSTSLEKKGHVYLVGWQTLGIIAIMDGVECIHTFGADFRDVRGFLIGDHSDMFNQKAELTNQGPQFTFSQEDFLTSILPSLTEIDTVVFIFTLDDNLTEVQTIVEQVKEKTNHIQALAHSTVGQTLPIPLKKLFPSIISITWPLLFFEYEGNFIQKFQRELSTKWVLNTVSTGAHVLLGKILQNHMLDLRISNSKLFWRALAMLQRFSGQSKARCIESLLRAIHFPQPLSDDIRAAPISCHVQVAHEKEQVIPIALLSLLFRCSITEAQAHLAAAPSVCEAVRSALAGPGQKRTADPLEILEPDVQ
# In short: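 Inhibitors of the GCK–GKRP complex relieve GKRP suppression of GCK, detected through a G6PDH–diaphorase cascade reducing resazurin. Human GST-GCK and FLAG-GKRP are used at 10 nM with 5 mM glucose and 0.4 mM ATP.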
# [2] = biological target: T1, Hexokinase-4 (Homo sapiens) + Glucokinase regulatory protein (Homo sapiens); assay: qHTS assay for inhibitors of recombinant human GCK-GKRP interaction: ADP-Glo assay (AID 743206);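 also: plate controls were DMSO plus enzyme for no effect and no enzyme for full effect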
# In short: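 GST-GCK and FLAG-GKRP (15 nM each in the dispensed mix, with 2 uM S6P) react with 0.4 mM ATP and 5 mM glucose (final) in Hepes pH 7.6 for 60 min at room temperature. ADP is measured by ADP-Glo luminescence.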
# [3] = biological target: T1, Hexokinase-4 (Homo sapiens) + Glucokinase regulatory protein (Homo sapiens); assay: qHTS assay for inhibitors of recombinant human GCK-GKRP interaction: HTRF assay (AID 743207);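 also: 0% = DMSO with GCK present and -100% = DMSO wells lacking GCK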
# In short: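 Steps: dispense GCK–GKRP complex (5 nM each, GST- and FLAG-tagged) with 2 uM S6P; pin in compounds; add XL665/Eu-cryptate-labelled antibodies; incubate 60 min at room temperature; read time-resolved FRET at 665 and 615 nm.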
# [4] = qHTS Assay for Identifying Gametocytocidal Compounds (AID 743244); also: potency is read from the fitted curve at half-maximal effect;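 as to max response: % is scaled to controls: 0 for no effect and ±100 for the full control effect; actives lower the fluorescent signal which means gametocytes are killed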; details: P. falciparum 3D7 stage III-V gametocytes, alamarBlue, 72 h; max response: stronger effect = lower value
# In short: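 Compounds are pinned into medium, gametocytes (stage III–V, 3D7, 20,000 cells/well) added, and plates held 72 h at 37 °C in 5% CO2. AlamarBlue follows for 24 h before fluorescence reading.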
# [5] = High-throughput drug toxicity screening in the BPDCN cell line Gen2.2 (AID 1224824; call rule not given here;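 also: cells exposed to compounds for 48 h before reading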); details: Gen2.2 BPDCN cells; at 45.8 µM (top of the series) unless noted
# In short: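 Gen2.2, 500 cells/well, phenol red-free RPMI/10% FBS/Pen-Strep; 48 h cpd, 37 °C/5% CO2; CTG lum, 15 min RT. Norm: DMSO = 100%, bortezomib 9.2 uM final = 0%.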
# [6] = High-throughput drug toxicity screening in the BPDCN cell line Cal-1 (AID 1224825; call rule not given here); details: Cal-1 BPDCN cell viability, qHTS; at 45.8 µM (top of the series) unless noted
# In short: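 Exponentially growing Cal-1 cells, 500 per well in phenol red-free RPMI with 10% FBS, were exposed to compounds for 48 h at 37 °C, 5% CO2. Viability was read by CellTiter-Glo luminescence and normalised to DMSO (100%) and 9.2 uM bortezomib (0%).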
# [7] = qHTS assay for measurement of the activity of small molecule inhibitors on Zika virus induced Caspase-3 activity in human iPSC derived neural progenitor cells (hNPCs) (AID 1224857); also: % of control where 0% means no effect; nearly all actives have a fitted effect of over 65% in size
# In short: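 Pretreat hNPCs with compound 1 h; infect ZIKV 2 FFU/cell; 6 h 37 C, 5% CO2; Caspase-Glo 3/7, 30 min RT; luminescence; normalize to no-virus and virus-only wells.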
# [8] = qHTS assay for measurement of the activity of small molecule inhibitors on Zika virus induced Caspase-3 activity in human astrocytoma cells (AID 1224859);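 also: plate controls were ZIKV-infected untreated cells for no effect and uninfected cells for full effect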
# In short: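 Human SNB-19 astrocytoma cells in RPMI 1640 with 10% FBS receive compound one hour ahead of Zika virus at 2 FFU/cell. After 6 h infection, caspase-3/7 activity is detected by Caspase-Glo luminescence.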
# [9] = qHTS Screen of the MIPE 4.0 Collection Against Ewings Sarcoma (RDES) (AID 1259252); also: nearly all actives have a fitted effect of over 35% in size; also: potency is read from the fitted curve at half-maximal effect
# In short: (§1)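 Measured: ATP luminescence (CellTiter-Glo) 10 min after reagent addition, following 48 h drug treatment. Relative luciferase units converted to percent activity, with no-cell wells as full and DMSO wells as zero inhibition.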
# [10] = qHTS Screen of the MIPE 4.0 Collection Against Ewings Sarcoma (TC71) (AID 1259253); also: nearly all actives have a fitted effect of over 40% in size; also: potency is read from the fitted curve at half-maximal effect
# In short: as §1
# [11] = qHTS Screen of the MIPE 4.0 Collection Against Ewings Sarcoma (EW8) (AID 1259255); also: nearly all actives have a fitted effect of over 35% in size; also: potency is read from the fitted curve at half-maximal effect;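 as to viability: 100% = DMSO-treated cells and 0% = medium-only wells without cells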
# In short: as §1
# [12] = qHTS profiling for inhibitors of Plasmodium falciparum (3D7) proliferation (AID 743322; call rule not given here;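 also: infected erythrocytes exposed to compound for 72 h before lysis; 100% = DMSO vehicle wells and 0% = 0.29 µM artemisinin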); details: P. falciparum 3D7 proliferation; at 28.7 µM (top of the series)
# In short: (§2)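 Erythrocytes infected with P. falciparum (0.3% parasitemia, 2.5% hematocrit) incubated with compounds 72 h at 37 C, 5% CO2. Lysis with saponin/Triton buffer containing SYBR Green I, overnight at room temperature in the dark; DNA fluorescence (485/535 nm) normalised to 0.29 uM artemisinin and DMSO.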
# [13] = qHTS profiling for inhibitors of Plasmodium falciparum (DD2) proliferation (AID 743323; call rule not given here); details: lower = more inhibition; at 28.7 µM (top of the series)
# In short: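 Parasite proliferation measured via DNA-dye fluorescence, as uninfected erythrocytes lack DNA. Cultures at 0.3% parasitemia and 2.5% hematocrit incubated 72 h with compound; signal scaled between vehicle and 0.29 uM artemisinin wells.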
# [14] = qHTS profiling for inhibitors of Plasmodium falciparum (HB3) proliferation (AID 743324); details: Plasmodium falciparum HB3 blood-stage proliferation; at 28.7 µM (top of the series);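 also: 100% = DMSO vehicle wells and 0% = artemisinin-treated control wells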
# In short: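 P. falciparum HB3 grown in erythrocytes (0.3% parasitemia, 2.5% hematocrit final) with compound for 72 h at 37 C, 5% CO2. Parasite DNA detected by SYBR Green after saponin/triton lysis overnight; normalized to 0.29 uM artemisinin and DMSO.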
# [15] = qHTS profiling of the MIPE4 collection as inhibitors of Plasmodium falciparum (3D7) proliferation (AID 743344; call rule not given here;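 also: scaled between DMSO vehicle wells and 0.29 µM artemisinin as full inhibition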); details: P. falciparum 3D7 in erythrocytes, SYBR Green DNA fluorescence, 72 h; at 28.5 µM (top of the series) unless noted
# In short: as §2
# [16] = qHTS profiling of the MIPE4 collection as inhibitors of Plasmodium falciparum (DD2) proliferation (AID 743345; call rule not given here); details: P. falciparum Dd2 in erythrocytes, SYBR Green DNA, 72 h; at 28.5 µM (top of the series) unless noted
# In short: as §2
# [17] = qHTS profiling of the MIPE4 collection as inhibitors of Plasmodium falciparum (DD2) proliferation (Rep 2) (AID 743346; call rule not given here); details: P. falciparum Dd2 in erythrocytes, SYBR Green DNA, 72 h; at 28.5 µM (top of the series) unless noted
# In short: as §2
# [18] = qHTS profiling of the MIPE4 collection as inhibitors of Plasmodium falciparum (HB3) proliferation (AID 743347; call rule not given here;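 also: plate controls were DMSO vehicle wells for no effect and artemisinin wells for full effect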); details: P. falciparum HB3 in erythrocytes, SYBR Green DNA, 72 h; at 28.5 µM (top of the series) unless noted
# In short: as §2
Structure (SMILES),outcome [1],outcome [2],outcome [3],max response [4],"cell viability, % of control (lower = more cytotoxic) [5] [%]",viability (% of control) [6] [%],Potency [7],Potency [8],Potency [9],Potency [10],Potency [11],Potency [4],remaining parasite growth % (stronger effect = lower value) [12] [%],"activity, percent of control [13] [%]","remaining proliferation (% of control), lower = more inhibition [14] [%]","parasite growth, % of DMSO control [15] [%]","parasite growth remaining, % of DMSO control (lower = more inhibition) [16] [%]","parasite growth, % of control (lower = inhibition) [17] [%]","growth, % of control [18] [%]"
O=c1[nH]c(=O)n([C@H]2C[C@@H](O)[C@@H](CO)O2)cc1C=CBr,inactive,inactive,inactive,30.7% (inactive),164,115,inactive,inactive,inactive,inactive,inactive,–,–,–,–,–,–,–,–
Cn1c(Nc2ccc(C(F)(F)F)cc2)nc2cc(Oc3ccnc(-c4ncc(C(F)(F)F)[nH]4)c3)ccc21,–,–,–,–,9.63,13.2,inactive,inactive,14.8 µM (active),7.43 µM (active),5.26 µM (active),23.5 µM (active),-1.53,0.692,-0.79,7.02,10.9,19.4,8.58
N#Cc1ccc(COC[C@H]2O[C@@H](n3c(NCc4ccc(Cl)c(Cl)c4)nc4c(N)ncnc43)[C@@H](O)[C@@H]2O)cc1,–,–,–,-16.6% (inactive),10.7,3.42,inactive,inactive,9.35 µM (active),9.35 µM (active),9.35 µM (active),–,37.7,23.4,21.1,20.4,48.6,–,23.2
CC(N[C@H]1CCCC[C@H]1NC(=O)c1ccc(Cl)cc1)c1cccc2ccccc12 (some centres not stated),–,–,–,–,114,20.6,inactive,inactive,inactive,inactive,inactive,–,–,–,–,–,–,–,–
CC(=O)N[C@H]1[C@@H]([C@H](O)[C@H](O)CO)OC(C(=O)O)=C[C@@H]1N=C(N)N,–,–,–,–,114,124,inactive,inactive,inactive,inactive,inactive,–,–,–,–,–,–,–,–
CON=C(C(=O)N[C@@H]1C(=O)N2C(C(=O)O)=C(Cn3ccc(=N)n3CCO)CS[C@H]12)c1csc(N)n1,–,–,–,–,137,95.7,inactive,inactive,inactive,inactive,inactive,–,–,–,–,–,–,–,–
OCc1ccccc1O[C@@H]1O[C@H](CO)[C@H](O)[C@H](O)[C@H]1O,–,–,–,–,151,108,inactive,inactive,inactive,inactive,inactive,–,–,–,–,95.9,96.7,89.7,92.1
CC1(C)CC(O)CC(C)(C)N1[O],–,–,–,–,152,102,inactive,inactive,inactive,inactive,inactive,–,–,–,–,–,–,–,–
O=C(O)CCCCC(CCSCc1ccccc1)SCc1ccccc1 (configuration not stated),–,–,–,–,54.3,23.9,inactive,inactive,inactive,inactive,inactive,–,84,84,70.4,76.2,96.3,–,63.9
